Bioassay records deposited in PubChem BioAssay by National Center for Advancing Translational Sciences (NCATS).
POLB inh – inhibitors of human DNA polymerase beta | P06746 | Potency, µM (series often up to 114 µM), usual class: inhibitors | Pol beta primer extension/strand displacement, fluorescence kinetic | 340,000 compounds, 1.3% hits
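Human Pol beta at 10 nM; strand-displacement substrate 50 nM final. Compound exposure 15 min at room temperature before start, reaction 10 min at room temperature.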
Pol kappa inh-1 – DNA polymerase kappa (human) inhibition | Potency, µM (top dose mostly 107 µM), usual class: inhibitors | 400,000 compounds, 0.53% hits | purified Pol kappa, fluorescent DNA synthesis assay, 10 min
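Here, compound and 10 nM enzyme are combined for 15 min at room temperature; adding 50 nM substrate (final) starts DNA synthesis, tracked by fluorescence at 0 and 10 min against buffer-only wells.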
Pol eta inh-1 – inhibitors of human DNA polymerase eta. Q9Y253. recombinant Pol eta, fluorescent DNA replication assay. Potency, µM (doses to about 114 µM), most hits filed as inhibitors. 390,000 compounds, 1.2% hits. AID 588591
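Fluorescent replication assay: 50 nM final substrate added after a 15 min room-temperature compound preincubation with 10 nM enzyme. Signal taken at 0 min and again at 10 min.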
PI5P4Ka inh – PI5P4K alpha (human) kinase inhibition | P48426 | PI5P4Kalpha enzyme, ADP-Glo luminescence, 60 min; hits give low values | max response, % | 330,000 compounds, 1.2% hits; active means max response of -50% or lower; inconclusive means between -30% and -50%; inactive means -30% or higher; further: value at the top dose of about 77 µM
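ADP-Glo luminescence end-point after a 60 min room-temperature kinase reaction. PI5P4Kalpha and substrate in HEPES pH 7.4 buffer with EGTA, 0.1% CHAPS and 5% DMSO; ATP at 5 microM final.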
POLI inh – DNA polymerase iota (human) inhibition | Q9UNA4 | Pol iota fluorescent replication assay, 10 min | Potency, µM (doses to about 115 µM), usual class: inhibitors | 390,000 compounds, 1% hits
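Fluorescent replication assay read twice, at 0 min and 10 min after adding 50 nM (final) substrate. Enzyme (10 nM) and compounds were first incubated 15 min at room temperature; enzyme-free buffer wells were negative controls.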
PI4K2A inh – PI4K2A (human) kinase inhibition; Q9BTU6; 420,000 compounds, 0.13% hits; activity change, negative = inhibition, % at 76.9 µM; purified PI4K2A, ADP-Glo luminescence, 1 h; hits give low values; in the data active means activity change below about -50%; inconclusive means mostly about -30% to -49%
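PI4K2A activity was measured by ADP-Glo luminescence: enzyme (4 ug/mL stock) and phosphatidylinositol (1.2 mM stock) in Tris pH 7.5/MgCl2/EGTA/Triton X-100 buffer were reacted with ATP (300 microM stock) for one hour at ambient temperature.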
GALK inh confirm – galactokinase (human) inhibition, confirmation; shares compounds with Pol eta inh-1; purified GALK, Kinase-Glo ATP depletion luminescence; Potency, µM (titrated, usually from 115 µM), usual class: inhibitors; 150 compounds, 70% hits
Target sequence (P51570 whole entry, looked up): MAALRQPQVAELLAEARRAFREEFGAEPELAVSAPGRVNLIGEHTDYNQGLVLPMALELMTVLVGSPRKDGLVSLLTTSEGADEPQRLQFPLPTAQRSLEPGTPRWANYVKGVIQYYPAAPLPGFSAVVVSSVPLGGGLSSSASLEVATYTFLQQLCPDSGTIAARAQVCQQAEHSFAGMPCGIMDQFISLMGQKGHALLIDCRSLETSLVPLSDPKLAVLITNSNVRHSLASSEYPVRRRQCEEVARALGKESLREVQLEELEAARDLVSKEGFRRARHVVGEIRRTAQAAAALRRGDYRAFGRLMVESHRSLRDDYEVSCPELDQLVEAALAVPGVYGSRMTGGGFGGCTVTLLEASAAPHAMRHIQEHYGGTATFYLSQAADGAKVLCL
GALK redox cs – counter-screen for GALK inhibitors: redox cycling H2O2 generation; shares compounds with Pol eta inh-1; Phenol red-HRP H2O2 redox cycling, absorbance 600 nm; Potency, µM (series often up to 115 µM), usual class: inhibitors; 150 compounds, 40% hits
HEK293 tox – counter-screen for GALK inhibitors: HEK293 cell cytotoxicity; shares compounds with Pol eta inh-1; HEK-293 viability, ATP luminescence (CellTiter-Glo), 24/48 h; Potency, µM (highest dose often 46.1 µM), hits mostly inhibitors; 170 compounds, 10% hits
Pol kappa inh-2 – confirmation of human DNA polymerase kappa inhibitors. shares compounds with Pol eta inh-1. purified Pol-kappa, fluorescent strand-displacement substrate. Potency, µM, usual class: inhibitors. 920 compounds, 76% hits
Pol eta inh-2 – confirmation of human DNA polymerase eta inhibitors; shares compounds with Pol eta inh-1; Pol eta primer extension, TAMRA/BHQ fluorescence, 10 min; Potency, µM, actives largely listed as inhibitors; 2,600 compounds, 64% hits
A number is an active result; - = inactive; ? = inconclusive; . = no result given; [ ] = remark or other dose. Hits are enriched below; roughly 2.8% of the tested compounds scored in any of these assays. Unless noted, the call rests on the fitted dose curve; in most records, active means well fitted curve in the direction sought with a large enough effect; inconclusive means small, poorly fitted or top-dose-only effect, or another doubt; inactive means no such curve, though single readings can be large; an effect the other way counts as inactive or inconclusive.

SMILES	POLB inh	Pol kappa inh-1	Pol eta inh-1	PI5P4Ka inh	POLI inh	PI4K2A inh	Pol eta inh-2	others
CCC(OC(C)=O)C(CC(C)NC)(c1ccccc1)c1ccccc1 (stereo unspecified)	.	.	.	.	.	-	.
O=C1NC(=S)NC(=O)C1=Cc1cccc2cc3ccccc3cc12	-	-	50µM	-70	35µM	-	?
Cc1cc(/C=C2\C(=O)NC(=O)N(c3ccc(F)cc3)C2=O)c(C)n1-c1cccc(C(=O)O)c1	28µM	?	22µM	-50	22µM	-	?	Pol kappa inh-2=38
Cc1cc(/C=C2\C(=O)NC(=O)N(c3ccccc3)C2=O)c(C)n1-c1ccc(C(=O)O)c(Cl)c1	22µM	?	10µM	?	?	-	34	Pol kappa inh-2=19
CC[N+](C)(CC)CCCCOc1ccc2c(c1)C(=O)c1cc(OCCCC[N+](C)(CC)CC)ccc1-2	?	?	?	-	14µM	-	?
CC1C(=O)OC2C1CC[C@@]1(C)C=CC(=O)[C@@]3(C)O[C@@]213 (stereo partly specified)	.	-	.	.	.	.	.
O=C1NC(=O)N(CCC2=CCCCC2)C(=O)/C1=C/c1cccs1	?	-	?	-63	?	-	?
O=C(N/N=C/c1c(O)n(Cc2ccco2)c(=O)[nH]c1=O)c1ccccc1O	-	79µM	14µM	-83	28µM	-	30
O=C(O)c1ccccc1-c1ccc(C=C2C(=O)N(c3ccccc3)C(=S)N(c3ccccc3)C2=O)o1	45µM	?	18µM	?	?	-	34	Pol kappa inh-2=17
CC(=O)OCOCC(=O)OCO[P+](=O)C(OCOC(C)=O)c1cc([N+](=O)[O-])ccc1Oc1ccc(Br)cc1 (stereo unspecified)	.	-[19.4 µM]	.	.	.	.	.
Cc1ccc2c(c1Cl)NC(C(=O)O)C1CC(Sc3ccccc3[N+](=O)[O-])C(Cl)C21 (stereo unspecified)	?	?	45µM	?	?	-	?
CC(Cc1ccccc1)NCCn1cnc2c1c(=O)n(C)c(=O)n2C (stereo unspecified)	.	.	.	.	.	-	.
C[C@@H]1Cc2c(Cl)cc(C(=O)N[C@H](Cc3ccccc3)C(=O)O)c(O)c2C(=O)O1	.	-	.	.	.	.	.
CCOC(=O)c1c(-n2c(C)cc(C=C3C(=O)NC(=O)NC3=O)c2C)sc2c1CCCC2	-	-	?	-	?	-	.
COC(=O)C(O)(c1ccc(NC(=O)c2ccccc2)cc1)C(F)(F)F (stereo unspecified)	-	-	-	-	-	-	.
N=C1/C(=C\c2ccc(OC(=O)c3ccccc3Cl)cc2)C(=O)N=C2SC(N3CCOCC3)=NN12	40µM	?	22µM	-67	-	-	38
CCN1C(=O)C(=Cc2cc(C)n(C3CC3)c2C)C(=O)N(CC)C1=S	-	-	-	-	-	-	.
O=C(O)c1c(C(=O)O)c(-c2ccc(Br)cc2)n2c1CSC2	-	-	-	-	?	-	.
CN(C)c1ccc(C=C2C(=O)NC(=O)NC2=O)cc1[N+](=O)[O-]	-	-	-	?	-	-	.
COCCCn1c(N)c(C(=O)NCc2ccco2)c2nc3ccccc3nc21	-	-	-	-	-	-	.	GALK inh confirm=?;GALK redox cs=-;HEK293 tox=?
CCC1(CCC(C)C)C(=O)NC(=O)NC1=O	.	.	.	.	.	-	.
Oc1cc[c]([Hg][Cl])cc1	.	-[19.4 µM]	.	.	.	.	.
O=C(NCC1CC1)c1cc([N+](=O)[O-])cc([N+](=O)[O-])c1	-	-	-	-	-	-	.
Cc1cc2c(C(C)C)c(O)c(O)c(C=O)c2c(O)c1-c1c(C)cc2c(C(C)C)c(O)c(O)c(C=O)c2c1O	0.56µM	11µM	.	.	2.5µM	-	.	GALK inh confirm=24µM;GALK redox cs=-;HEK293 tox=-
CCC(C)N1C(=O)/C(=C/c2ccc3c(c2)CCN3CCCCl)C(=O)NC1=S (stereo unspecified)	16µM	?	16µM	-67	?	-	76	Pol kappa inh-2=84
SMILES	POLB inh	Pol kappa inh-1	Pol eta inh-1	PI5P4Ka inh	POLI inh	PI4K2A inh	Pol eta inh-2	others
O=C(Cc1ccc(S(=O)(=O)N2CCCC2)s1)N1CCN(c2ccc(F)cc2)CC1	32µM	?	?	?	?	-	85
Cc1ccccc1-n1c(O)c(/C=C2/C(c3ccccc3)=Nc3ccccc32)c(=O)[nH]c1=O	-	-	-	-	-	-	.
O=c1oc2ccccc2c(O)c1[C@H]1c2ccc(O)cc2Oc2c1c(=O)oc1ccccc21	-	-	?	-	-	-	?
CCCCC(C)C(OC(=O)CC(CC(=O)O)C(=O)O)C(CC(C)CC(O)CCCCC(O)CC(O)C(C)N)OC(=O)CC(CC(=O)O)C(=O)O (stereo unspecified)	?	79µM	?	-	-	-	76
O=C(OC1Cc2c(O)cc(O)cc2OC1c1cc(O)c(O)c(O)c1)c1cc(O)c(O)c(O)c1 (stereo unspecified)	.	0.56µM	.	.	.	.	.	GALK inh confirm=9.4µM;GALK redox cs=-;HEK293 tox=-
O=c1c2ccccc2nc(-c2ccco2)n1-c1nccs1	-	-	?	-	?	-	?
O=c1cc(-c2ccc(O)c(O)c2)oc2cc(O)cc(O)c12	7.1µM	6.3µM	3.2µM	-95	4µM	-	.	GALK inh confirm=?;GALK redox cs=-;HEK293 tox=-
Cc1cccc(N2C(=O)NC(=O)/C(=C\c3cc(C)n(-c4sc5c(c4C#N)CCCC5)c3C)C2=O)c1C	?	-	20µM	-	20µM	?	30
CC#C[C@]1(O)CC[C@H]2[C@@H]3C[C@H](C)C4=CC(=O)CC[C@]4(C)[C@H]3CC[C@@]21C	.	.	.	.	.	-	.
CCCCC(=O)N/N=C/c1c(O)n(Cc2ccco2)c(=O)[nH]c1=O	?	-	?	?	?	-	.
Cc1c(N=Cc2c(O)n(Cc3ccco3)c(=O)[nH]c2=O)c(=O)n(-c2ccccc2)n1C	?	-	18µM	-	?	-	?
